Drawing on PubChem BioAssay (EPA / NIEHS), this text covers outcome and AC50 for 40 molecules.

Active and inactive are the calls of the source. Rule for the calls: active = hit-call score of the fitted dose curve at least 0.9, where 1 is the maximum; inactive = score below 0.9.

A short description of the assay: ATG_FoxO_CIS: Attagene CIS-FACTORIAL HepG2 Assay for human Forkhead box O (FoxO) (AID 2282943). To be noted: HepG2 Attagene cis-reporter, FoxO element, mRNA; actives raise or lower the signal. The method, then:
ATG_CIS is a cell-based, multiplexed-readout assay that uses HepG2, a human liver cell line, with measurements taken at 24 hours after chemical dosing in a 24-well plate.ATG_FoxO_CIS is one of 52 assay component(s) measured or calculated from the ATG_CIS assay. It is designed to make measurements of mRNA induction, a form of inducible reporter, as detected with fluorescence intensity signals by Reverse transcription polymerase chain reaction (RT-PCR) and Capillary electrophoresis technology.Data from the assay component ATG_FoxO_CIS was analyzed into 1 assay endpoint. This assay endpoint, ATG_FoxO_CIS, was analyzed with bidirectional fitting relative to DMSO as the negative control and baseline of activity. Using a type of inducible reporter, measures of mRNA for gain or loss-of-signal activity can be used to understand the reporter gene at the transcription factor-level as they relate to the gene FOXO1 and FOXO3. Furthermore, this assay endpoint can be referred to as a primary readout, because this assay has produced multiple assay endpoints where this one serves a reporter gene function. To generalize the intended target to other relatable targets, this assay endpoint is annotated to the dna binding intended target family, where the subfamily is forkhead box protein.
Human liver HepG2 cells are transiently transfected with multiple reporter transcription units (MRTUs) in 6-well plates using FuGene 6 reagent (Roche; 3 ml FuGene/1 mg DNA). The MRTU constructs are regulated by a cis-regulating element (promoter). […] A major difference between the CIS and TRANS system is that in CIS activities of endogenous TFs are measured, whereas the TRANS assay evaluates changes in activities of exogenous, chimeric NR-Gal4 proteins. […] At the end of 24 hour incubation, total RNA was isolated using TriZol reagent (Invitrogen). The isolated RNA is then reverse-transcribed using oligo(dT) primer and Mo-MLV reverse transcriptase (Invitrogen) with DNAse I (Ambion) treatment for 30 min. The one-tenth of the produced cDNA was amplified by PCR using Taq DNA polymerase (Invitrogen) and two reporter sequence-specific primers. The PCR products were fluorescently labeled by primer extension with 6-arboxyfluorescein (6-FAM) 5'-labeled reporter sequence-specific primer (2 min at 95 C, 20 s at 68 C and 10 min at 72 C) and these products were digested with 5U of HpaI (New England Biolabs) for 2h at 37 C. The fragments were purified using Qiaquick PCR columns (Qiagen), analyzed on an ABI 3130xL genetic analyzer (Applied Biosystems) with peak positions identified by using a set of X-rhodamine (ROX)-labeled MapMarker1000 molecular weight standards (BioVentures). The raw capillary electrophoresis data was processed using Attagraph software (Attagene).
For the molecule `O=C(NC(=O)c1c(F)cccc1F)Nc1ccc(Oc2ccc(C(F)(F)F)cc2Cl)cc1F`, the molecule was classed as inactive.
For the molecule `C=C(Cl)CCl`, the result was inactive.
`C=CC(=O)OCCO`: the molecule was classed as inactive.
Regarding `Cl/C=C\CCl`, the molecule was called inactive.
The term AC50 denotes the midpoint of the concentration-response curve, whichever way the signal moves. For `O=[N+]([O-])C=Cc1ccccc1`, the AC50 was 33.4 µM (active).
Turning to `CC(C)COP(=O)(OCC(C)C)OCC(C)C`, the outcome was inactive.
With `COc1cc(OC)c(OC)cc1C=O`, the call was inactive.
On to `CCC(Br)(CC)C(=O)NC(N)=O`, for which the call was inactive.
As for `CCOP(O)OCC`, the outcome was inactive.
In the case of `CCC[N+](=O)[O-]`, the result was inactive.
Take `CCc1cc(C)cc(CC)c1-c1c(OC(=O)C(C)(C)C)n2n(c1=O)CCOCC2`: the molecule was classed as inactive.
For the molecule `Nc1ccc(Cl)c(Cl)c1`, the molecule was classed as inactive.
For the molecule `CC1(C)CC(=O)CC(C)(C)N1[O]`, the molecule was called inactive.
Turning to `C#CC1(O)CCCCC1`, the result was inactive.
As to `CCCCOP(=O)(O)OCCCC`, the molecule was classed as inactive.
In the case of `CCOC(=O)N(C)N=O`, the molecule was classed as inactive.
For `C[N+](=O)[O-]`, the molecule was called inactive.
Same read-out and setting: in the case of `Clc1ccc(-c2ccccc2)cc1` it was “inactive”; in that of `C=CCc1ccc(OC(=O)Cc2ccccc2)c(OC)c1`, “inactive”.
Take `[Cl][Sb]([Cl])[Cl]`: the molecule was called inactive.
In the case of `Oc1ccc(C2(c3ccc(O)cc3)c3ccccc3-c3ccccc32)cc1`, the AC50 was 9.31 µM (active).
For the molecule `C=CC(=O)OCCCCOC(=O)C=C`, the AC50 was 54.7 µM (active).
Consider `C=Cc1cccc(CCl)c1`, for which the molecule was called inactive.
In the case of `CNC(=N[N+](=O)[O-])NCC1CCOC1` (stereo not given), the molecule was classed as inactive.
On the same count and under the same terms, in the case of `O=S(=O)(O)O` it was “inactive”.
As to `Nc1ccccc1C(=O)Oc1ccc2ccccc2c1`, the AC50 was 147 µM (active).
As to `CCCCCc1cc(O)cc(O)c1`, the outcome was inactive.
The same measure, in the same setting: under `COC(=O)COc1ccc(Cl)cc1Cl` stands “inactive”; under `CC1OC(C)OC(C)O1` (stereo not given), “inactive”.
Regarding `C=COCCCl`, the result was inactive.
Still for that read-out and setting: under `CCNCC` stands “inactive”; under `Nc1ccccc1`, “inactive”.
Still for that read-out and setting: under `C[N+](C)=CCl` stands “inactive”; under `O=[N+]([O-])c1cc(C(F)(F)F)c(Cl)c([N+](=O)[O-])c1Cl`, “inactive”; under `Nc1ccc([N+](=O)[O-])cc1N`, “inactive”.
Regarding `CC1(C)C(=O)NC(=O)NC1=O`, the result was inactive.
Still for that read-out and setting: under `O=C(CCl)c1ccccc1` stands “inactive”; under `[N-]=[N+]=CC(=O)OC[C@H](N)C(=O)O`, “inactive”; under `COCC(=O)N(c1c(C)cccc1C)N1CCOC1=O`, “inactive”.
As to `CC(C)C(=O)Cl`, the outcome was inactive.
